Test results from PubChem BioAssay (NCATS).
Values joined by “and” are separate entries in the source; they are usually repeats but may differ in a detail not shown here. Equal entries are not always repeated. Results filed as inconclusive are left out. Active and inactive are the calls of the source. Calls come from the whole dose curve; as a rule, active = well fitted cell-killing curve with a large enough effect; inconclusive = small, poorly fitted or top-dose-only effect, or effect the other way; inactive = flat fitted curve, though single readings scatter.

experiment: qHTS assay for cell viability of HEK293 cells (AID 743288); details: ATP luminescence (CellTiter-Glo), 18 h, hits give low values; note: nearly all actives have a fitted effect of over 50% in size
Text: National Center for Advancing Translational Sciences [NCATS]
NIH Chemical Genomics Center [NCGC]
U.S. Environmental Protection Agency [EPA]
National Institutes of Environmental Health Sciences [NIEHS]
National Toxicology Program [NTP]
U.S. Food and Drug Administration [FDA]
The CellTiter-Glo Luminescent Cell Viability Assay (Promega, Madison, WI) is a homogeneous method to determine the number of viable cells in culture based on quantitation of the ATP present, which signals the presence of metabolically active cells. This cell viability assay was used to screen environmental chemicals in the Hek293 cell line.
Tox21 Assay Protocol Summary:
Cell viability after compound treatment was measured using a luciferase-coupled ATP quantitation assay (CellTiter-Glo viability assay, Promega, Madison, WI) in parental HEK293 cells. Total intracellular ATP content corresponds to the number of metabolically competent cells after compound treatment. The cells were dispensed at 2,000 cells/5 uL/well in 1,536-well white/solid bottom assay plates using a Flying Reagent Dispenser (Aurora Discovery, San Diego, CA). The cells were incubated a minimum of 5 h at 37 C, followed by the addition of 23 nL of compounds dissolved in DMSO, positive controls or DMSO only using a pintool work station (Kalypsys, San Diego, CA). The assay plates were incubated for 18 h at 37 C, followed by the addition of 5 uL/well of CellTiter-Glo reagent. After 30 min incubation at room temperature, the luminescence intensity of the plates was measured using a ViewLux plate reader (PerkinElmer, Shelton, CT).
% is set by controls: 0 for no effect and ±100 for the full control effect.

Row | Structure (SMILES) | max response
1 | CCCCOC(=O)c1ccc(N)cc1 | 3.29% (inactive)
2 | Cc1cc(C)nc(NS(=O)(=O)c2ccc(N)cc2)n1 | 2.28% (inactive) and -2.43% (inactive)
3 | O=C(OOC(=O)c1ccccc1)c1ccccc1 | -11.7% (inactive)
4 | Cc1ccc(C(C)C)c(O)c1 | -16.2% (inactive)
5 | Cc1c(N(C)C)c(=O)n(-c2ccccc2)n1C | 1.77% (inactive) and -15.3% (inactive)
6 | CC(=O)NS(=O)(=O)c1ccc(N)cc1 | -3.22% (inactive)
7 | CC1CC(OC(=O)c2ccccc2O)CC(C)(C)C1 (configuration not stated) | -5.44% (inactive)
8 | COc1ccc(O)cc1 | -0.79% (inactive)
9 | CC[N+](CC)(CC(=O)Nc1c(C)cccc1C)Cc1ccccc1 | -11.2% (inactive)
10 | CC(=O)Nc1cccc(O)c1 | -4.32% (inactive)
11 | Cc1cccc(Nc2ccccc2C(=O)O)c1C | 2.21% (inactive)
12 | CCCC(O)C(CC)CO (configuration not stated) | -0.929% (inactive)
13 | CC(C)=CCC/C(C)=C/CO | 0.933% (inactive)
14 | Cc1cc(=O)[nH]c(=S)[nH]1 | -3.4% (inactive)
15 | FC(F)(F)C(Cl)Br (configuration not stated) | 6.13% (inactive)
16 | Nc1ccc(S(=O)(=O)c2ccc(N)cc2)cc1 | -5.62% (inactive) and -11.7% (inactive)

Row | Structure (SMILES) | max response
17 | CCCCCC(N)=O | 7.6% (inactive)
18 | CC(=O)Nc1ccccc1 | -0.588% (inactive)
19 | CCCCCCCC(=O)OCC(COC(=O)CCCCCCC)OC(=O)CCCCCCC | -8.85% (inactive)
20 | CCN(CC)C(=O)c1cccc(C)c1 | 4.9% (inactive) and -5.34% (inactive)
21 | Cc1c(C(=O)NCCO)[n+](=O)c2ccccc2n1[O-] | -4.66% (inactive)
22 | O=C1c2cccc(O)c2C(=O)c2c(O)cccc21 | -10.2% (inactive)
23 | O=C(c1ccccc1)C(O)c1ccccc1 (configuration not stated) | 0.203% (inactive) and -6.25% (inactive)
24 | CC(=O)OCC(COC(C)=O)OC(C)=O | 2.21% (inactive) and 6.16% (inactive)
25 | O=C(O)CCCCC1CCSS1 (configuration not stated) | -11.1% (inactive) and -8.74% (inactive)
26 | OC[C@@H](O)[C@@H](O)[C@H](O)[C@H](O)CO | -10.6% (inactive)
27 | COC(=O)c1ccc(O)cc1 | 1.25% (inactive)
28 | C=CCNC(N)=S | -7.7% (inactive)
29 | CC(=O)Nc1ccc(C(=O)O)cc1 | -10.3% (inactive)
30 | Cc1cc(O)cc(C)c1Cl | -9.96% (inactive)
31 | O=C1C(c2[nH]c3ccccc3c2O)=Nc2ccccc21 | 1.4% (inactive)
32 | CCCCCCCCCCCCCCCCCCO | -6.21% (inactive)
